In PubChem BioAssay:
Unmarked numbers belong to inactive results. No rule for the calls is given here.

Molecular target: Pantothenate synthetase (Mycobacterium tuberculosis (strain ATCC 25618 / H37Rv)) (UniProt P9WIL5)
Assay: Recombinant Mtb pantothenate synthetase (PanC) inhibitors, coupled enzyme, confirmatory (AID 375);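 also: 0% = full reaction with vehicle and 100% = no enzyme background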
Conditions: coupled enzyme assay; at 10 µM, stronger effect = higher value

Pantothenate synthetase (Mycobacterium tuberculosis (strain ATCC 25618 / H37Rv)), sequence (P9WIL5 whole entry, looked up): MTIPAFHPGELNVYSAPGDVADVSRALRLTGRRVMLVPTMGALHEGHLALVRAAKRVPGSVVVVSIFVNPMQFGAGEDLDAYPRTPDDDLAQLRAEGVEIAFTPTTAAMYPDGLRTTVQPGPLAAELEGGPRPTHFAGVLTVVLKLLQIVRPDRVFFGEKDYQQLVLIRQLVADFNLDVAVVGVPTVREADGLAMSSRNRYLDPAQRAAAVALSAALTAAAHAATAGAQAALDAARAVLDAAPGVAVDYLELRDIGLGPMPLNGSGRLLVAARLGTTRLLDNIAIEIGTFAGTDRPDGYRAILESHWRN

Row | SMILES | inhibition
1 | COC(=O)CN(Cc1ccco1)S(=O)(=O)c1ccccc1 | 1%
2 | Cc1ccc(S(=O)(=O)NC(=O)NN2CCCCCC2)cc1 | 4%
3 | N/C(=N/O)c1nc(N2CCCCC2)nc(N2CCCCC2)n1 | 0%
4 | CCCCCOC(=O)C1=C(C)N(C)C(=O)NC1c1cc(Br)c(O)c(OC)c1 (stereo not given) | 0%
5 | Cc1cc(C)cc(N(CC(=O)NC2CCC(C)CC2)S(=O)(=O)c2c(C)noc2C)c1 (stereo not given) | 0%
6 | CCSc1nnc(NC(=O)CSc2nnc(Cc3cccn3C)n2-c2ccc(C)cc2)s1 | 5%
7 | OCCNCCCCOc1ccccc1F | 0%
8 | COc1cccc(Oc2ccc(N)cn2)c1 | 0%
9 | CCOC(=O)c1sc(NC(=O)CSc2nnc(-c3ccc(OC)cc3)n2CCOC)nc1C | 6%
10 | O=C(CCS(=O)(=O)c1cccc2nsnc12)N1CCN(Cc2ccc3c(c2)OCO3)CC1 | 0%
11 | Cc1ccc(NC(=O)CCC(=O)OCC(F)(F)C(F)F)cc1 | 0%
12 | CCN1C(=O)c2ccccc2S(=O)(=O)c2ccc(C(=O)NCc3cccnc3)cc21 | 0%
13 | Cc1ccc(NCC(O)C(O)C(O)CO)cc1C (stereo not given) | 0%
14 | Cc1ccc(CNC(=O)CSc2n[nH]c(N)n2)cc1 | 0%
15 | Nc1nnc(-c2ccccc2)c(-c2ccccc2)n1 | 0%
16 | CC1=C(C(=O)NC2CCC(C)CC2)C2(CCC(C)CC2)OC1=O (stereo not given) | 2%
17 | CN(C)c1ccc(CNCCC2(O)CCOC(C)(C)C2)cc1 (stereo not given) | 2%
18 | CCOC(=O)N1CCC(NC(=O)c2cnn3ccccc23)CC1 | 0%
19 | O=C(C1CCN(c2nnc(-n3cccc3)s2)CC1)N1CCc2ccccc2C1 | 0%
20 | CC(C)(C)N(Cc1cc2ccccc2[nH]c1=O)C(=O)C1CCCCC1 | 3%

Row | SMILES | inhibition
21 | O=C(CSc1ncnc2c1oc1ccccc12)Nc1ccccc1F | 2%
22 | Cc1ccc(NC(=O)COS(=O)c2ccc(C)cc2)cc1 (stereo not given) | 0%
23 | O=C(O)CCNc1nc(-c2ccccc2)nc2ccccc12 | 3%
24 | COc1cccc(-c2cc(C(=O)N3CCCc4ccccc43)no2)c1 | 0%
25 | CCOC(=O)CSc1nnc(CCc2nc3ccccc3[nH]2)n1C | 10%
26 | O=C(C1CCN(S(=O)(=O)c2cccnc2)CC1)N1CCN(c2ccc(Cl)cc2)CC1 | 0%
27 | O=C(C1CC2CCC1C2)N1CCN(Cc2ccc3c(c2)OCO3)CC1 (stereo not given) | 8%
28 | Cc1csc(NC(=O)c2sc3nc(-c4cccs4)ccc3c2N)n1 | 5%
29 | Brc1ccc(-c2nnc3sc(CN4CCC5(CC4)OCCO5)cn23)cc1 | 0%
30 | Cc1ccc(OCC(O)Cn2c(=N)n(CCN3CCCCC3)c3ccccc32)cc1 (stereo not given) | 0%
31 | O=C(O)C1CC(=O)N(CCOc2ccccc2)C1 (stereo not given) | 8%
32 | CC(C)Cc1ccc(C(C)C(=O)O)cc1 (stereo not given) | 0%
33 | Cc1ccc(C(=O)NC2CC3CCCC(C2)N3C(=O)NC2CCCCC2)cc1 (stereo not given) | 8%
34 | O=C(Nc1cccc(NC(=O)c2cccnc2)c1)c1cccnc1 | 1%
35 | Cc1ccc(F)cc1NC(=O)Cc1nn(C)c(=O)c2ccccc12 | 1%
36 | O=C(O)CSc1ncn[nH]1 | 0%
37 | O=C(NCc1ccco1)c1cc2cc3ccc(Cl)cc3nc2o1 | 4%
38 | O=C(NCc1ccco1)c1cc2sccc2n1Cc1ccccc1 | 0%
39 | O=C(CCSc1ccccc1)N1CCOCC1 | 0%
40 | COc1ccc(C)cc1NC(=O)CNC(=O)Cn1ccc2ccccc2c1=O | 5%
